Over roughly 24,000 sequences, “enrichment r” has its median near 0.99; the highest 2% begin near 3.7. This is one part of a sample in which the highest values are shown more often than they occur.

T1: UNK ZnF1-3 (human, UniProt Q9C0B0 31-174)
T1 sequence: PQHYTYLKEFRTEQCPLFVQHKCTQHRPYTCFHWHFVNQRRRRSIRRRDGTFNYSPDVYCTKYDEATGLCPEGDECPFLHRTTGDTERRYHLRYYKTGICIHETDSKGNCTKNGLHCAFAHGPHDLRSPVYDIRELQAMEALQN

B1: chr7:75932113:75932114:+_ENSG00000106211_ENST00000248553|hu_hu|hu_hu_hu_mus_False|8_18 (ssRNA)
RNA: GGGAGUUCUACAGUCCGACGAUCCUGCGACCACUCAUCGGGCAACCGGGGCACCCCGAAAGCUUGAUCGAAGAGGCGGCUGUGUGCAGGGUACCAGUCCCGGAAUGGUUCCCAGCUGCCCCGCAGGAGCGAGAAGGAGGGCACCAACAGAGGAUUGAGCAUCA
B2: 171752885_171753005_485_CDS_ENSG00000010165_ENST00000361735|human|control|control (ssRNA)
RNA: GGGAGUUCUACAGUCCGACGAUCGGUGGCAUUACAUUCCUUCAUUUGCUUGAUGACAACCUCACUGAUGUCGAUGUUCACUAUAUCCCGAUAGCCCACAUCAUACAGUUGCUCACUCAGUUCUGAGUUGCCACACCCAAUCACCAACAGAGGAUUGAGCAUCA
B3: 59346998_59352246_650_CDS_ENSG00000215114_ENST00000399598|human|control|control (ssRNA)
RNA: GGGAGUUCUACAGUCCGACGAUCAUCCAAAUUCACUUGGCCACCAUGAACAAGGCGCUGAAGCUCCAGGGGAAUCUCUCCUCUCUUAACAGACUCCAGAAAUUGAGCAUUUGUUGGUUCAUUGUAAGGUCUCAAUUCUCCAUCCAACAGAGGAUUGAGCAUCA
B4: 244175_244709_261_3pUTR_ENSG00000185627_ENST00000382671|human|control|control (ssRNA)
RNA: GGGAGUUCUACAGUCCGACGAUCUUACACAGGAUCACUGCCUCAUCACUACUUUUCACCUUCUCACGAGUCUUUUCCAGAAAAGUAAGAGCCACAUUAGGAUCAGUCAUCUGUCUAACUACAUGAAGAAUGAUUUCCACGAGGCAACAGAGGAUUGAGCAUCA
B5: chr5:176910979:176910980:-_ENSG00000196923_ENST00000355841|hu_hu|FALSE|FALSE (ssRNA)
RNA: GGGAGUUCUACAGUCCGACGAUCCCCAGCGUCGAUCUUGAAGUCACAGCCAUGGCAUUUCGUGCCAAACAUCUUCUCAUAGUCUCGCUCGCAAUAGGGCACGCCCUCCUCCAUGUAGAAGGCCCUGUUCCGGAUGGGCGUCUUCAACAGAGGAUUGAGCAUCA
B6: 118753231_118753351_2268_3pUTR_ENSG00000125354_ENST00000354416|human|control|control (ssRNA)
RNA: GGGAGUUCUACAGUCCGACGAUCUGAAAUACCUCACAAGAAGAAUUCGGUAAGGCUAUCAUUCAAGACUCUAGGCUGGUAAUAAUAUUCAGGUUUAUUCUCCCUUUUGCAUCUGUGGGAUACCCAGAGUUAGAGAGAGGGGAACAACAGAGGAUUGAGCAUCA
B7: chr5:151611259:151611260:+_ENSMUSG00000034021_ENSMUST00000016569|mus_mus|FALSE|FALSE (ssRNA)
RNA: GGGAGUUCUACAGUCCGACGAUCGCAUUUCUGAACAUAAUGUUCAAGAAGUAAUAUCUAUACACAAUAACAUUCUAGACUAUUAAAAGCCCAUUCAAAUUACAGAAUUUUAUUGAUACAGUAGAUUAAUAUAAACUGAAAAAACAACAGAGGAUUGAGCAUCA
B8: chr17:64801638:64801639:+_ENSG00000154229_ENST00000413366|hu_hu|motif|central (ssRNA)
RNA: GGGAGUUCUACAGUCCGACGAUCAUCAAAUACAUAUAUAUACACACACAUAUGUAGUAAGAGCCUAAUCUAUCACGUAAACGGGCCAUUCAUUUUUGAAAUUUUAUCUACAUUUAAAAAGUAAUCUAUCUGAUACAGUGCCCACAACAGAGGAUUGAGCAUCA
B9: 16459948_16460068_3699_3pUTR_ENSMUSG00000024639_ENSMUST00000025541|mouse|control|control (ssRNA)
RNA: GGGAGUUCUACAGUCCGACGAUCAUCCCUAGUCAGAAAUAAACUGACAAAUUUACAUUCUCCUCUCUUAAAAAAGUAAAUAAAAUAACAUUAUUCAAAAUGUGAAUUAGCUAUAAGACAUACAAUUACAUAGAUACAUAUCAACAACAGAGGAUUGAGCAUCA
B10: 66017293_66045708_550_CDS_ENSMUSG00000056515_ENSMUST00000070673|mouse|control|control (ssRNA)
RNA: GGGAGUUCUACAGUCCGACGAUCAGCGUCCUUCAGGGGCACCUCCCUAAUAUCAGAGAGGUCACACUUGUUCCCAGCAAUCGCCAUCACAAUGUUUUCUGGGCCGUGCUCCUUCAGCUCCUUGACCCAUUUUUUCAAGGUAUGCAACAGAGGAUUGAGCAUCA
B11: 25965218_25965338_4171_CDS_ENSG00000143970_ENST00000336112|human|control|control (ssRNA)
RNA: GGGAGUUCUACAGUCCGACGAUCGCCUCUAUAGCUUGGCCCUAUCUGGGUGGGGCUUCCAUACAACUUCGGGGUUUGCAGGGGUGGAAGGAGUAGGGGCUGGUGGGUGGGGCUGUCUGCAGGCAGAGGAAGAACAGUAGAACUCAACAGAGGAUUGAGCAUCA
B12: chr6:41757443:41757444:+_ENSG00000214736_ENST00000398881|hu_mus|hu_hu_hu_mus_False|8_108 (ssRNA)
RNA: GGGAGUUCUACAGUCCGACGAUCGAACUGUCUGCUGGCAACAUCUCAGCCGACACUGGGGGAUGGGGGGGCAGUGGGGGGGGGUUCAGGCAAGGAGAGGGAGUCAACUUCAGCUGCCACUCAGGUAGCUGCCAUCAGUCACAGCAACAGAGGAUUGAGCAUCA
B13: 53358179_53360397_419_3pUTR_ENSMUSG00000033054_ENSMUST00000035850|mouse|control|control (ssRNA)
RNA: GGGAGUUCUACAGUCCGACGAUCCAUCGCUGCCGCUUGAUUUCUGCAAUUCCAUUUCUCGUUCGAGCUCUCUGAUGGGCAGCAAACCCUGGAGAACUGUGCAUGCUCCUGAUCUGAGAGAGUGUGUGGUCUAGCUUCUUCCAUCAACAGAGGAUUGAGCAUCA
B14: chr6:41757443:41757444:+_ENSG00000214736_ENST00000398881|hu_mus|hu_hu_hu_mus_False|58_108 (ssRNA)
RNA: GGGAGUUCUACAGUCCGACGAUCGAACUGUCUGCUGGCAACAUCUCAGCCGACACUGGGGGAUGGGGGGGCAGUGGGAAACUAGGCAGGCAAGGAGAGGGAGUCAACUUCAGCUGCCACUCAGGUAGGAUCUUGUGGUCACAGCAACAGAGGAUUGAGCAUCA
B15: chr6:41757443:41757444:+_ENSG00000214736_ENST00000398881|hu_mus|hu_hu_hu_mus_False|18_108 (ssRNA)
RNA: GGGAGUUCUACAGUCCGACGAUCGAACUGUCUGCUGGCAACAUCUCAGCCGACACUGGGGGAUGGGGGGGCAGUGGGGGGGGGUUCAGGCAAGGAGAGGGAGUCAACUUCAGCUGCUCAAACUUCAGGAUCUUGUGGUCACAGCAACAGAGGAUUGAGCAUCA
B16: 8158834_8158954_592_CDS_ENSG00000178921_ENST00000314666|human|control|control (ssRNA)
RNA: GGGAGUUCUACAGUCCGACGAUCAGGGCCAUUGAGGGGUUCCGGCAUGCUCUCAGGGGAGAAACUCUGGAUGGGAUGGGGGAAGUGCUGCUCUGUCAUCCGGUCGUGCAGGGUAGCCAGAGCAAUGGCUUCCACCUCAGCUGACAACAGAGGAUUGAGCAUCA
B17: chr2:27806210:27806211:+_ENSMUSG00000026837_ENSMUST00000028280|mus_hu|FALSE|FALSE (ssRNA)
RNA: GGGAGUUCUACAGUCCGACGAUCUGUGGUUUCUUUGGCAGCUUCCACGGGCUUCUUGCUGGGGGUGGGCUCCUUCCCUAGGUCUUCGGGGUCUUCGUAGUAGGGGUAUUCGUAGUAAUAGGUCUCACCCUCGCCGUCUCCUUCCAACAGAGGAUUGAGCAUCA
B18: chr6:43255143:43255144:+_ENSG00000146216_ENST00000259750|hu_hu|FALSE|FALSE (ssRNA)
RNA: GGGAGUUCUACAGUCCGACGAUCCUCAGGCCCCCUUCUUCCUCCCAGCUCCAAACCAGGGUGUUGUUGGUCCUGGGGCAGAGGUGAGGCUGGGGGCCCUACAUUCACGGUUCGGUUGGUGGCAAGGAGCAGGCCCAGGGCCUGCAACAGAGGAUUGAGCAUCA
B19: 31370942_31371062_1482_CDS_ENSMUSG00000006307_ENSMUST00000006470|mouse|control|control (ssRNA)
RNA: GGGAGUUCUACAGUCCGACGAUCUCCUGUGGUGGUGCUAGGGUUUGGAGUGGGAGAAAGGGUGCCCUCUGGUCCUGACCGAGCAGCUUCCCUCUCUGCCCGCUGGCUAGGAGUCAGGGGAGGCCUGCCCCUCUUCCUAGAGCACAACAGAGGAUUGAGCAUCA

In the assay the target is T1, UNK ZnF1-3. The assay is described as follows: nsRBNS (natural sequence RNA bind-n-seq); RBNS binding buffer (assumed for nsRBNS): 25 mM Tris pH 7.5, 150 mM KCl, 3 mM MgCl2, 0.01% Triton X-100, 500 ug/ml BSA, 20 U/ml SUPERase-In, 4 C; UNK is unkempt and MSI1 is Musashi-1; names of the RNAs are library labels; protein concentration not given here; high values mean tight binding.
B1: the binding signal came to 1.07 enrichment R. Molecule B2 displayed a binding signal of 0.654 enrichment R.

In turn, B3 yielded a binding signal of 1.23 enrichment R.

Consider B4, for which the binding signal came out at 1.47 enrichment R. B5 came in with a binding signal of 0.849 enrichment R.

The molecule B6 gave a binding signal of 1.58 enrichment R. B7 returned a binding signal of 11 enrichment R. In turn, B8 yielded a binding signal of 1.16 enrichment R. As to B9, the binding signal was determined as 1.33 enrichment R. With B10, the binding signal stood at 0.683 enrichment R. The molecule B11 displayed a binding signal of 5.58 enrichment R. In the case of B12, the binding signal came out at 5.65 enrichment R. In the case of B13, the binding signal came to 0.827 enrichment R. With B14, the binding signal was determined as 1.42 enrichment R.

The molecule B15 had a binding signal of 4.19 enrichment R.

For the molecule B16, the binding signal was found to be 0.632 enrichment R. The molecule B17 had a binding signal of 0.604 enrichment R. The molecule B18 displayed a binding signal of 0.703 enrichment R. B19 had a binding signal of 0.887 enrichment R.

The values above are taken from PMC12136788.
